Holding throughout (test): NCI-60 one-dose screen, 48 h (100 = growth as untreated, 0 = no growth, -100 = all killed)
Conditions in all cases: 10 µM unless noted

Assay [1] deals with SK-MEL-2 melanoma.
The subject of assay [2] is EKVX NSCLC.
The subject of assay [3] is SN12C renal.
The subject of assay [4] is UO-31 renal.
Assay [5] relates to TK-10 renal.
The test system of assay [6] is ACHN renal.
Assay [7] deals with CAKI-1 renal.
For assay [8], the system named is A498 renal.
Assay [9] concerns CCRF-CEM leukemia.
Assay [10] concerns MOLT-4 leukemia.

This is part of a sample that, as a whole, favours compounds with a hit. Of some 83,000 tested, about 20% had one in any assay.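 Method: cells in 96-well plates; compound added at one concentration; 48 h incubation; percent growth measured; values under 10 scored active.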 A number with no mark means an inactive call. Active and inactive are the calls of the source.

As to `C=CCN=C(N)SCCCCCCSC(N)=NCC=C`, the growth in [1] was 80.5%; in assay [2], 98.4%; in assay [3], 97.4%; in assay [4], 80.6%; in assay [5], 79.6%; in [6], 106%. The growth is 97.7% in assay [7], 79.3% in [8], 106% in [9] and 81.8% in assay [10].
Consider `Cn1cc(-c2nc(-c3c[nH]c4ccncc34)cs2)c2cc(Br)ccc21`, for which the growth in assay [1] was -57.7% (active); in assay [2], -75.3% (active); in [3] it was -74.4% (active); in assay [4], -91.2% (active); in assay [5], -84% (active); in assay [6], -98.9% (active). Also, the growth in assay [7] is -77.2% (active); in assay [8] it was -78% (active); in assay [9], -43.4% (active); in assay [10] it was -66.4% (active).
As for `CCc1cccc(Sc2cc(C(=O)N3Cc4ccc(OCCN(C)C)cc4C3)ccc2O)c1`, the growth is 88.2% in [1]; 39.2% in [2]; 63.9% in assay [3]; 56.5% in assay [4]; 63.2% in assay [5]; 58.2% in assay [6]. Besides, the growth in assay [7] is 83.5%; in [8] it was 42.2%; in [9] it was 29.2%; in assay [10], 25%.
For `O=C(/C=C/c1ccccc1)Nc1ncc(Cc2ccccc2)s1`, the growth is 26.1% in [1]; 23.2% in assay [2]; 32.4% in assay [3]; 30.4% in assay [4]; 35% in [5]; 26.5% in assay [6]. Moreover, the growth in [7] is 27.8%; in [8], 12.6%; in assay [9] it was 20.3%; in assay [10], 22.6%.
`CCOC(=O)c1c2c(n3ccccc13)C(=O)c1ncccc1C2=O`: the growth in [1] was 65.6%; in assay [2] it was 40.4%; in assay [3] it was 10.3%; in assay [4], 1.86% (active); in assay [5] it was 38.4%; in assay [6], 7.49% (active). Also, the growth in assay [7] is 9.11% (active); in [8], 30.7%; in assay [9], 32.1%; in [10] it was 31.9%.
`COc1ccc2c(c1)c(-c1nonc1-c1c[nH]c3ccc(Br)cc13)cn2C`: the growth was 46.9% in [1]; 31.6% in [2]; 59.3% in assay [3]; 40.8% in assay [4]; 58.2% in [5]; 43.7% in assay [6]. The growth is 34.3% in assay [7], 27.4% in assay [8], 33.5% in assay [9] and 17.6% in assay [10].
For the molecule `CS(=O)(=O)Nc1cncc(-c2ccc3ncnc(Nc4ccc(F)c(Cl)c4)c3c2)c1`, the growth in [1] is 8.23% (active); in assay [2], 0.905% (active); in assay [3], 33.9%; in assay [4], 38.1%; in assay [5] it was -2.22% (active); in assay [6], 32.3%. Besides, the growth is 44.7% in [7], -7.33% (active) in assay [8], 11.8% in assay [9] and -22.8% (active) in assay [10].
Regarding `CN1CCN(Cc2ccc(NC(=O)c3cncc(C#Cc4cnn5ccccc45)c3)cc2C(F)(F)F)CC1`, the growth in assay [1] was -27% (active); in assay [2], -3.23% (active); in assay [3], -1.07% (active); in [4] it was -9.3% (active); in assay [5] it was 7.73% (active); in [6] it was 2.54% (active). Also, the growth in assay [7] was -9.06% (active); in assay [8], -11.7% (active); in [9], 6.17% (active); in assay [10], 1.84% (active).
`C#Cc1cccc(Nc2nc3ccc([N+](=O)[O-])cc3nc2Nc2cccc(C#C)c2)c1`: the growth in assay [1] is -53.8% (active); in assay [2], -12% (active); in assay [3], -39.1% (active); in [4] it was -84.1% (active); in [5], -34.4% (active); in assay [6], -1.34% (active). Also, the growth is -25.8% (active) in assay [7], -20.3% (active) in [8], -33.9% (active) in assay [9] and -47.5% (active) in [10].
Take `CN(Cc1cnc2nc(N)nc(N)c2n1)c1c(Cl)cc(C(=O)NC(CCC(=O)O)C(=O)O)cc1Cl` (stereo not given): the growth was 59.8% in assay [1]; 42.4% in assay [2]; 26.3% in assay [3]; 11.5% in assay [4]; 36% in [5]; 29% in assay [6]. Moreover, the growth in [7] was -20% (active); in assay [8], 47.7%; in [9] it was 34.8%; in assay [10], 25.8%.
Regarding `CCN1C(=O)N(CC)C2C1NN=c1s/c(=C\c3cc4ccccc4[nH]3)c(=O)n12` (stereo not given), the growth in assay [1] is 23.1%; in assay [2], 54.5%; in assay [3] it was 11.2%; in assay [4], 18.7%; in [5], 59.6%; in assay [6], 11.7%. In addition, the growth in [7] is 7.63% (active); in assay [8] it was 2.17% (active); in assay [9] it was -8.2% (active); in assay [10], 11.1%.
Turning to `CCOC(=O)c1c(-c2ccc(Cl)cc2)c(C#N)c2c(C#N)c(N)nn2c1N`, the growth in [1] is 52.5%; in [2], 60.1%; in assay [3] it was 79.1%; in assay [4] it was 66.4%; in [5] it was 84.4%; in assay [6] it was 72%. The growth was 66% in assay [7], 29.3% in assay [8], 30.5% in assay [9] and 25.6% in [10].
Regarding `O=C(Nc1ccc(F)cc1)Nc1ccccc1CNc1nc(Nc2ccc(OCCN3CCCC3)cc2)ncc1Cl`, the growth in [1] is 99%; in assay [2], 53.9%; in assay [3], -21.7% (active); in assay [4], -81.5% (active); in assay [5], 47.2%; in assay [6], -61.9% (active). Besides, the growth in assay [7] was 31.2%; in assay [8] it was 80.4%; in assay [9] it was 6.77% (active); in [10], 14.1%.
